Experimental findings from the supplement of paper PMC6555819 are described below.

The subject of the assay is PPARg DBDmut:RXRa IVT, anti-PPARg (DBD mutation: PPARg1 K132A/R137A, NR concentration 270 nM, RXRa partner concentration 90 nM). The assay can be described thus: PBM binding z-score (relative to random genomic background probes); higher = stronger binding; sequences stand for … in GC…GCGATTGACAGCGTAGAATGAAGG
In outline:
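Each nuclear receptor dimer, without ligand, was incubated for 1 h on custom Agilent 4×180K protein-binding microarrays. Binding was detected with antibodies against each partner (one per run), and scanned fluorescence was regression-normalized. The binding z-scores are referenced to random human genomic background probes.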
In the case of CCGACTGGGGCATAAGGTTACTATAAGCCAGCCC, the PBM binding z-score was -0.815.
On to CTCGAAAGGTCGGTTGAGGTGAGTACACGGATAA, for which the PBM binding z-score came out at 0.39.
AATACAGGGTCACTATGCCAGAGTAGGTACGAAT had a PBM binding z-score of 1.77.
In turn, TAGCCTAGGTCAGATCGGGCCTGTATACGCTATA yielded a PBM binding z-score of -0.328.
TATACAGGGTCAAAGGCCAGGGTACGAATGTCGA displayed a PBM binding z-score of 2.34.
Turning to TCTAGTTGGTCACGGAGGTCACACTCGACGGGTA, the PBM binding z-score is 1.32.
For AGTTAAAGTTCACTAGGTAACGTAAGATTCAGCT, the PBM binding z-score was 1.44.
In the case of CCTTACGGGTCACTGACAGGTTATACCATTTGGA it was 0.775; in that of ACCGAAAGGTCGTGAGGTGAGTATACAGAAAGGC, 0.794.
The sequence CGTCCAAGGTGAAGGTCAGTGAAAGAGACTCGAA returned a PBM binding z-score of -0.298.
For the sequence ATCTCTAGGTAGGACTCAGTTCAGTGAAGAACGC, the PBM binding z-score was 0.763.
Consider ACTATTAGTTGAGACGACGGCAACCGATAGGTTG, for which the PBM binding z-score was 0.669.
ATCACTAGGTAAGACTCAGTTCAGTGAAGAACGC showed a PBM binding z-score of 0.271.
Turning to TCATATAGGTAAATGCTAGGTGTAAGTCCGATCT, the PBM binding z-score was 0.286.
Turning to CTCGAAAGGTCGTGCTCAGGTGGGTATACCAAAC, the PBM binding z-score was 0.375.
In turn, AGAATGAGCTTATTAAGATCAGGGAATTGCGGTC came in with a PBM binding z-score of 0.296.
As for TCTCGGAGGACACGACAGGTCAGAGCTCGACATC, the PBM binding z-score turned out to be 0.0844.
The result for TCTTGTAGATCAGGCAGGTTAAGAAAGCCTGAGT reads 0.127.
In the case of GATACAGGGTCAGCTAGAGGCCAAAGTATGGAAA it was 0.457; in that of CCTATTAGTTGACCATAAGGGTAACCGAAGCTCG, 0.109; in that of ATCTCTAGGTAAAGATAGTTCAGTGGATGCAAAT, 0.905.
Regarding CAGCCTAGGTCAGTGCCAGTATAGGAGGAACGTT, the PBM binding z-score was -1.18.
